What all share (assay): DAPPL (digital affinity profiling via proximity ligation, sequencing); 10 mM Tris-HCl pH 7.5, 50 mM NaCl, 1 mM DTT, 4% glycerol, room temperature, 30 min; GST-TFs on glutathione beads, 16-mer random dsDNA library, 0.1% formaldehyde crosslink after washing; high values mean tight binding
For one assay, the target named is T1, FLI1 (Homo sapiens, UniProt Q01543 1-452).
T1 sequence: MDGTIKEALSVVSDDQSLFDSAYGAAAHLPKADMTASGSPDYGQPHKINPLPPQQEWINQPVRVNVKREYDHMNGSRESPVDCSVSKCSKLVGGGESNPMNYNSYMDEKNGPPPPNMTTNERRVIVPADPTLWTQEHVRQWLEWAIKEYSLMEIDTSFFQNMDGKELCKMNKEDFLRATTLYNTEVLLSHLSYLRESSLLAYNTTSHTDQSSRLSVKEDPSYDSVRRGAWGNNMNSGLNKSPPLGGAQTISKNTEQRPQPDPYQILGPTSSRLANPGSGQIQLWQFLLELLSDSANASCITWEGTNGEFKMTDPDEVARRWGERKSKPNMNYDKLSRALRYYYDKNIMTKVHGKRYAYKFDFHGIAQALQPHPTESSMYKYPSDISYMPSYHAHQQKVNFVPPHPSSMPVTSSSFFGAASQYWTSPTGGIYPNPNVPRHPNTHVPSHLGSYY
To be noted: protein: recombinant; tags: N-terminal GST; dsDNA, one strand shown. The method, boiled down: (§1)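 Human transcription factors fused to GST were expressed in yeast, captured on glutathione beads, given DNA barcodes and pooled with a GST-only negative control. Pools were incubated with 200 nmole of a 16-mer random double-stranded DNA library in Tris/NaCl/DTT/glycerol buffer at room temperature for 30 min. They were then washed, crosslinked with 0.1% formaldehyde, proximity-ligated (BsaI/T4 ligase, 1 h, 37 °C), PCR-amplified and sequenced on an Illumina NextSeq500. Binding signal is each 6-mer's read frequency for a factor divided by its frequency for the GST control.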

Another assay has as its target T2, ELK1 (Homo sapiens, UniProt P19419 1-428).
T2 sequence: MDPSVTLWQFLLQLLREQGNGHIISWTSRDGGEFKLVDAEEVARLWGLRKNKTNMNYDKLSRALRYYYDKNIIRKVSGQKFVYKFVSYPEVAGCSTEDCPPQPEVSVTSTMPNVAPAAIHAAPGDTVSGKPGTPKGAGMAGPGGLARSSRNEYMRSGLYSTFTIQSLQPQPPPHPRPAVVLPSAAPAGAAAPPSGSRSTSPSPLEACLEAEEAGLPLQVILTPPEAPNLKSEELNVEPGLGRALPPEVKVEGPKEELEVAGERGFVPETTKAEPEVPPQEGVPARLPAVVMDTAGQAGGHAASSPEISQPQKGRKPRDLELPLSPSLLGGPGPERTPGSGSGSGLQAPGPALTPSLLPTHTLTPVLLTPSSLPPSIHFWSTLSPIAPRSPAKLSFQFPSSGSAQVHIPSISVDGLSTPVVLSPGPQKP
The conditions noted are these: protein: recombinant; tags: N-terminal GST; dsDNA, one strand shown. In outline:
as §1

For the next assay, the target named is T3, GABPA (Homo sapiens, UniProt Q06546 1-454).
T3 sequence: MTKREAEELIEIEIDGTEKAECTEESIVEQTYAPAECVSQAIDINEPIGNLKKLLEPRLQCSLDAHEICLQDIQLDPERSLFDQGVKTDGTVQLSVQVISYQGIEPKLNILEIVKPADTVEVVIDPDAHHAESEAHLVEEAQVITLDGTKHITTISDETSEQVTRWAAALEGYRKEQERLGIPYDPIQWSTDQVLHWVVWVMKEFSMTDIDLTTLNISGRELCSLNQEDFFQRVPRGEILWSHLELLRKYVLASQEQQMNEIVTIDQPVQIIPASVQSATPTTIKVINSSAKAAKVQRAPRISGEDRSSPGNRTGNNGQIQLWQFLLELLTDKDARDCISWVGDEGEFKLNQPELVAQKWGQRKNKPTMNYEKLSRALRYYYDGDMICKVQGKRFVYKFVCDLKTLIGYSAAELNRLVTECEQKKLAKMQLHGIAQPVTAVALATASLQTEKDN
To be noted: protein: recombinant; tags: N-terminal GST; dsDNA, one strand shown. In outline: as §1

In the next assay the target is T4, ERG (Homo sapiens, UniProt P11308 1-479).
T4 sequence: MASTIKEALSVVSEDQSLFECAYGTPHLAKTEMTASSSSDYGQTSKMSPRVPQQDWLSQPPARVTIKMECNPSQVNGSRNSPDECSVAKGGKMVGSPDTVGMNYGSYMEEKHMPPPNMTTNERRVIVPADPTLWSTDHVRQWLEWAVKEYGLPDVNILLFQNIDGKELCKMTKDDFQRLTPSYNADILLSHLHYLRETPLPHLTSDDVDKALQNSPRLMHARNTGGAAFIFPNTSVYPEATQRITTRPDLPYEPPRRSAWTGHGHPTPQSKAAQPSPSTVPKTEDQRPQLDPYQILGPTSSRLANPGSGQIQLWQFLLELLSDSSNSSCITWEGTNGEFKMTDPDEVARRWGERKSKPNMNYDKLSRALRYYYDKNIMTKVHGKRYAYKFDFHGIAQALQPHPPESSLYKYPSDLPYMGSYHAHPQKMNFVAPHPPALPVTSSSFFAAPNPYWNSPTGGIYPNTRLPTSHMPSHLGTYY
To be noted: protein: recombinant; tags: N-terminal GST; dsDNA, one strand shown. In outline:
as §1

A further assay deals with ELF1 (Homo sapiens, UniProt P32519 1-619). The conditions noted are these: protein: recombinant; tags: N-terminal GST; dsDNA, one strand shown. In outline:
as §1

Another assay has as its target T5, EHF (Homo sapiens, UniProt Q9NZC4 1-300).
T5 sequence: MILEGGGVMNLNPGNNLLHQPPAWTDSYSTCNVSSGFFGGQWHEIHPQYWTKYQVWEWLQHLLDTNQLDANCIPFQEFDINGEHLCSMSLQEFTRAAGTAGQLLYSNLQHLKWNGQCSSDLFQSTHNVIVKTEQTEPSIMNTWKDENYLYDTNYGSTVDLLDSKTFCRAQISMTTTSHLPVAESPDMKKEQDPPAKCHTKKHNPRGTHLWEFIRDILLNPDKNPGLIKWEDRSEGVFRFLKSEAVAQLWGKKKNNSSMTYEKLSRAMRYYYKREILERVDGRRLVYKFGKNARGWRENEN
To be noted: protein: recombinant; tags: N-terminal GST; dsDNA, one strand shown. The method, boiled down: as §1

The target of the next assay is SPIB (Homo sapiens, UniProt Q01892 1-262). The conditions noted are these: protein: recombinant; tags: N-terminal GST; dsDNA, one strand shown. The method, boiled down:
as §1

For another assay, the target named is T6, ELK3 (Homo sapiens, UniProt P41970 1-407).
T6 sequence: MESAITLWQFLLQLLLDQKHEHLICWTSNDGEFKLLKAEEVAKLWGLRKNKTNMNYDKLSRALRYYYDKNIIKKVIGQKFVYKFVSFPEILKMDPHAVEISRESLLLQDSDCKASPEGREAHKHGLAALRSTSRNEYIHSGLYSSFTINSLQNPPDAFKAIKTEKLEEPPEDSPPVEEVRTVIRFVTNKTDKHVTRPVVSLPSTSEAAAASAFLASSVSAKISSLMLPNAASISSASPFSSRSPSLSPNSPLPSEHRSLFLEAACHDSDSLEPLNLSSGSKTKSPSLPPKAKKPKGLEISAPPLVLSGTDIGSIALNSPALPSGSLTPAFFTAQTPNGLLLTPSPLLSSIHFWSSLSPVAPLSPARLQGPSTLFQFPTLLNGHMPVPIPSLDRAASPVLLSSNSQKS
The conditions noted are these: protein: recombinant; tags: N-terminal GST; dsDNA, one strand shown. In outline: as §1

The next assay has as its target HSF1 (Homo sapiens, UniProt Q00613 1-529). To be noted: protein: recombinant; tags: N-terminal GST; chain copies: 3; dsDNA, one strand shown. The method, boiled down:
as §1

The next assay concerns the target ELF4 (Homo sapiens, UniProt Q99607 1-663). To be noted: protein: recombinant; tags: N-terminal GST; dsDNA, one strand shown. In outline: as §1
The target of another assay is T7, ELK4 (Homo sapiens, UniProt P28324-2 1-405).
T7 sequence: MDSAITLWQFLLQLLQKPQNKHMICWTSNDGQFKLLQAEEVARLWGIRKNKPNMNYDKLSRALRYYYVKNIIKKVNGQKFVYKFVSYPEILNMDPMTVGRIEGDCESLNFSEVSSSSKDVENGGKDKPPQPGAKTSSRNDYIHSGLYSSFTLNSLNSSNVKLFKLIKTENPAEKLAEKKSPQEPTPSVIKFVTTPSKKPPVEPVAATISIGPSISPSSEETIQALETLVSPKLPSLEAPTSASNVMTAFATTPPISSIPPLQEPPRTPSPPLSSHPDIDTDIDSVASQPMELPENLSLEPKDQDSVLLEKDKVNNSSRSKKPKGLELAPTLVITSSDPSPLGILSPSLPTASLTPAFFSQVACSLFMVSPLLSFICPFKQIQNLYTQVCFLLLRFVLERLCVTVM
To be noted: protein: recombinant; tags: N-terminal GST; dsDNA, one strand shown. In outline:
as §1

For the next assay, the target named is T8, ELF3 (Homo sapiens, UniProt P78545 1-371).
T8 sequence: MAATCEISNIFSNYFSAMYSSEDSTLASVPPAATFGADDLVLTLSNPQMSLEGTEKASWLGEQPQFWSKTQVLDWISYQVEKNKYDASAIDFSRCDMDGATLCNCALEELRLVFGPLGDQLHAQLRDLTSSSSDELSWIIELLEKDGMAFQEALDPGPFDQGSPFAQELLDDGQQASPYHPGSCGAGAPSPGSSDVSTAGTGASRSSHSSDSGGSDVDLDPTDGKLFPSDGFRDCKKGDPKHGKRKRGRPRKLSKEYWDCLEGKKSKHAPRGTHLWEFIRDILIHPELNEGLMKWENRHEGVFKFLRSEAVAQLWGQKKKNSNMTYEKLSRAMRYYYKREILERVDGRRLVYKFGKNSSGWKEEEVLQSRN
The conditions noted are these: protein: recombinant; tags: N-terminal GST; dsDNA, one strand shown. In outline:
as §1

The next assay deals with ETV1 (Homo sapiens, UniProt P50549 1-477). To be noted: protein: recombinant; tags: N-terminal GST; dsDNA, one strand shown. In outline: as §1
ETV1, sequence (P50549 whole entry): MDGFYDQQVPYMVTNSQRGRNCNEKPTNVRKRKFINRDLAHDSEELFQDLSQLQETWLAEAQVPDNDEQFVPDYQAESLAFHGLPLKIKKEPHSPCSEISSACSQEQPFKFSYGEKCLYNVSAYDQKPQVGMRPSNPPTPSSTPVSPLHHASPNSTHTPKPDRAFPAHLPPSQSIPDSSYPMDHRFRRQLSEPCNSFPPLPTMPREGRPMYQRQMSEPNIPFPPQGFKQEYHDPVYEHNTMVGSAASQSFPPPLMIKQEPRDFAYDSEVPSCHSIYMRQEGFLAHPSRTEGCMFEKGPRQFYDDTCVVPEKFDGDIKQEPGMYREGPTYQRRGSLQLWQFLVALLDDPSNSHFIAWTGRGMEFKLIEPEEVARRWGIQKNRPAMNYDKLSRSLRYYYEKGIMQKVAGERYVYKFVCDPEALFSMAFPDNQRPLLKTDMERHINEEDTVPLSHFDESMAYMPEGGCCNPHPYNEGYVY
The next assay deals with T9, ERF (Homo sapiens, UniProt P50548 1-548).
T9 sequence: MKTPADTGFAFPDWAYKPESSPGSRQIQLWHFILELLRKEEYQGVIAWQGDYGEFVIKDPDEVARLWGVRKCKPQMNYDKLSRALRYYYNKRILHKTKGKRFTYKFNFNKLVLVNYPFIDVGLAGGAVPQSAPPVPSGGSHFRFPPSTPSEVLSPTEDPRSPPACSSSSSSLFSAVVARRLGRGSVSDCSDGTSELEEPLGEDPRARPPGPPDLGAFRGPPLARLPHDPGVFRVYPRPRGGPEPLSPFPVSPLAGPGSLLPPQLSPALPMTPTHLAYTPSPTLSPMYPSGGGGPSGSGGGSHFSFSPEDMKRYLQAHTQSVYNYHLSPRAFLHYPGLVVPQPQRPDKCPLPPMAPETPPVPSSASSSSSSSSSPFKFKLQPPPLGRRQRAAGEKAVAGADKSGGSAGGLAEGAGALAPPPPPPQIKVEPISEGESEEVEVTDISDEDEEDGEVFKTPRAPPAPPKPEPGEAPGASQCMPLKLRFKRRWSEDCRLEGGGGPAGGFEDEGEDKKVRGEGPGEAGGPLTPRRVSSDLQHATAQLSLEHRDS
The conditions noted are these: protein: recombinant; tags: N-terminal GST; dsDNA, one strand shown. The method, boiled down: as §1

A further assay concerns the target T10, ETV3L (Homo sapiens, UniProt Q6ZN32 1-361).
T10 sequence: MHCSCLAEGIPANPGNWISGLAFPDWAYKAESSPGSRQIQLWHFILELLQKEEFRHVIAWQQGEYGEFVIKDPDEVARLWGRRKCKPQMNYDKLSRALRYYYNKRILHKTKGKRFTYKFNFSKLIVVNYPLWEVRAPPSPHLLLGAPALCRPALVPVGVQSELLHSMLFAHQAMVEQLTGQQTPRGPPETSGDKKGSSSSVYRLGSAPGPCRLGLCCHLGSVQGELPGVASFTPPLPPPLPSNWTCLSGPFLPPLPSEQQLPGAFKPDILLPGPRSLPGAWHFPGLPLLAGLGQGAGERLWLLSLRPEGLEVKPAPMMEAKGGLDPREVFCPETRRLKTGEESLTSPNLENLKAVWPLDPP
The conditions noted are these: protein: recombinant; tags: N-terminal GST; dsDNA, one strand shown. The method, boiled down: as §1

In a further assay the target is T11, ETV3 (Homo sapiens, UniProt P41162-2 1-143).
T11 sequence: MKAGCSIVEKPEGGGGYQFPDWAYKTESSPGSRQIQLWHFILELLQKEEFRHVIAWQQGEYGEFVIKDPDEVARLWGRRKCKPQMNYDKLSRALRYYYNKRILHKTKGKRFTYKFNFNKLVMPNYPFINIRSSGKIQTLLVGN
To be noted: protein: recombinant; tags: N-terminal GST; dsDNA, one strand shown. In outline: as §1

The next assay has as its target ETV6 (Homo sapiens, UniProt P41212 1-452). To be noted: protein: recombinant; tags: N-terminal GST; dsDNA, one strand shown. The method, boiled down: as §1

ELF4, sequence (Q99607 whole entry): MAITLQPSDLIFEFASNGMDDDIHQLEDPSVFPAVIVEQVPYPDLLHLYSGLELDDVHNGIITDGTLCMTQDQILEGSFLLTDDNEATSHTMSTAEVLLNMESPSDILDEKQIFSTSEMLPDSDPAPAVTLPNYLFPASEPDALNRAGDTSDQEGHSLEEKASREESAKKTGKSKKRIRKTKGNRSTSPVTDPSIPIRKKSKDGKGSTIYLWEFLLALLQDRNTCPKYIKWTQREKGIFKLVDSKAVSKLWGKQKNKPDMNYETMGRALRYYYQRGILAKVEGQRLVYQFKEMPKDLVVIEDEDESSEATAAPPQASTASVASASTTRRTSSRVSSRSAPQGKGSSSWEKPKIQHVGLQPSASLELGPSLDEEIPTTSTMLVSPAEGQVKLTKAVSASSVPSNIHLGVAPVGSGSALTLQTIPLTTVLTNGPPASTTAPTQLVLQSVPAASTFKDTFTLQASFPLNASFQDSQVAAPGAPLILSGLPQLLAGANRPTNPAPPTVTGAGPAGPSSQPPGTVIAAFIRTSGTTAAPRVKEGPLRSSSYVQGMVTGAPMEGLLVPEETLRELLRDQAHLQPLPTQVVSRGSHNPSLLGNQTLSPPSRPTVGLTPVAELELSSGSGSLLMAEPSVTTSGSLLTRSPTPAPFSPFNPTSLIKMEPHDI
SPIB, sequence (Q01892 whole entry): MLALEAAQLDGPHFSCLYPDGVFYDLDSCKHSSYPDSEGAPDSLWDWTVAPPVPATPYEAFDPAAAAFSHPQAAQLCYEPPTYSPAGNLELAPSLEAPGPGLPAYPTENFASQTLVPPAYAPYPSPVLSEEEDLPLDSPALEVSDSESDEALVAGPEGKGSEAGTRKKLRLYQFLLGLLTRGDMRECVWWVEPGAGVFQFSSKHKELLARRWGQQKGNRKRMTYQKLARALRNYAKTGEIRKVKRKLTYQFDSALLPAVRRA
HSF1, sequence (Q00613 whole entry): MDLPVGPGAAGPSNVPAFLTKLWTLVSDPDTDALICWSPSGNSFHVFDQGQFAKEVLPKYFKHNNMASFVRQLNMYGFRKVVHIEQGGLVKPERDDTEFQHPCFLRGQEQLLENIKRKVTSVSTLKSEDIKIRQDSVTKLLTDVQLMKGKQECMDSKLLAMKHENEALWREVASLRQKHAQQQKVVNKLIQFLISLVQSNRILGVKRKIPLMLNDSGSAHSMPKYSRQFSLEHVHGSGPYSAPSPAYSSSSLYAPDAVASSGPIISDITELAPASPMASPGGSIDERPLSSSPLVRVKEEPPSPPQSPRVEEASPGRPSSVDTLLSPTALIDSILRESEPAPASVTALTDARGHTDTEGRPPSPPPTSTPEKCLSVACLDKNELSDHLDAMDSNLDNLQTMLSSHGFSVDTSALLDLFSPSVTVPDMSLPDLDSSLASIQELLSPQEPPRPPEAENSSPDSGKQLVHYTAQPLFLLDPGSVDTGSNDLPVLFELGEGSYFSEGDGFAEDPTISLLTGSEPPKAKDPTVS
ETV6, sequence (P41212 whole entry): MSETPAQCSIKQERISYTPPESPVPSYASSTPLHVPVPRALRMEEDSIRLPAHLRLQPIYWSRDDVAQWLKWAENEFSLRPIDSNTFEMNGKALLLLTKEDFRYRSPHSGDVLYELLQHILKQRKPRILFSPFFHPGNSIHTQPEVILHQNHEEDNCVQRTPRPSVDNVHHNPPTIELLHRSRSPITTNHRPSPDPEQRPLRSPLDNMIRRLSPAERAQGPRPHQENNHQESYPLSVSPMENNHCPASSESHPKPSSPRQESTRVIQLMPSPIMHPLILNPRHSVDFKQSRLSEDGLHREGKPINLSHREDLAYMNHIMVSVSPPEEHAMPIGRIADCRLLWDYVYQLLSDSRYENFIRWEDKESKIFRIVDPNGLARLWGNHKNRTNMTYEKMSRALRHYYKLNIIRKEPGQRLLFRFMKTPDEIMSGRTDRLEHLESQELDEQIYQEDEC
ELF1, sequence (P32519 whole entry): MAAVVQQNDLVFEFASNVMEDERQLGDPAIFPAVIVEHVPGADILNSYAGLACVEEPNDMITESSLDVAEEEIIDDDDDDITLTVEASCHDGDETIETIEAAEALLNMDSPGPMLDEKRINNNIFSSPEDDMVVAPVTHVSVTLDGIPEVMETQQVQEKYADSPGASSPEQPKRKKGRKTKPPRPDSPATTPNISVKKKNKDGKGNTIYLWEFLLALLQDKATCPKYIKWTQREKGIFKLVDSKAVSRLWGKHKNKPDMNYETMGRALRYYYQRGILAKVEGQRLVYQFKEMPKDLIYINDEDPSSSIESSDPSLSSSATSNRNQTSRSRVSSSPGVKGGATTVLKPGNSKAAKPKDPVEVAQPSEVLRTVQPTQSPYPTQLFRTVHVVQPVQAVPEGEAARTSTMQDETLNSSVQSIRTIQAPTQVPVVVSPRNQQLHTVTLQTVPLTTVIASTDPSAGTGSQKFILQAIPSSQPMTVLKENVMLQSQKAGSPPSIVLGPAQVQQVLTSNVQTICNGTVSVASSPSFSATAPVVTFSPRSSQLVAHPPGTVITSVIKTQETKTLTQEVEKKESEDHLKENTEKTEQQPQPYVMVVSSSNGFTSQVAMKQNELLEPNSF

For GATCCA, the binding signal with FLI1 is 1.01 fold enrichment (6-mer frequency, TF over GST control); with ELK1, 1.08 fold enrichment (6-mer frequency, TF over GST control); with GABPA, 1.16 fold enrichment (6-mer frequency, TF over GST control); with ERG, 1.03 fold enrichment (6-mer frequency, TF over GST control); in the assay with ELF1, 1.04 fold enrichment (6-mer frequency, TF over GST control); with EHF it was 1.07 fold enrichment (6-mer frequency, TF over GST control). Moreover, the binding signal was 1.08 fold enrichment (6-mer frequency, TF over GST control) with SPIB; 1.02 fold enrichment (6-mer frequency, TF over GST control) with ELK3; 1.21 fold enrichment (6-mer frequency, TF over GST control) in the assay with HSF1; 1.05 fold enrichment (6-mer frequency, TF over GST control) with ELF4; 1.03 fold enrichment (6-mer frequency, TF over GST control) in the assay with ELK4; 1.15 fold enrichment (6-mer frequency, TF over GST control) with ELF3. The binding signal in the assay with ETV1 was 1.07 fold enrichment (6-mer frequency, TF over GST control); with ERF it was 1.03 fold enrichment (6-mer frequency, TF over GST control); in the assay with ETV3L it was 1.06 fold enrichment (6-mer frequency, TF over GST control); with ETV3 it was 1.05 fold enrichment (6-mer frequency, TF over GST control); with ETV6 it was 1.05 fold enrichment (6-mer frequency, TF over GST control).

The values above are taken from paper PMC7862700, “An all-to-all approach to the identification of sequence-specific readers for epigenetic DNA modifications on cytosine”.
